# The panel holds about 83,000 compounds, 20% with a hit somewhere; the sample as a whole holds those more often.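 Interpretation: 100, growth as untreated; towards 0, rising growth inhibition; 0, no net growth; 0 to -100, cell death. Compounds scoring below 10 were considered active.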 Calls of active or inactive are those of the source.
# System: PC-3 prostate
# Assay: NCI-60 one-dose screen, 48 h (100 = growth as untreated, 0 = no growth, -100 = all killed)
# Conditions: 10 µM unless noted
row,Compound,growth
1,Cc1cc(C)c(S(=O)(=O)Oc2ccccc2[N+](=O)[O-])c(C)c1,20.7% (inactive)
2,CCCOc1ccc(/C=N/Nc2cc(C)nc3ccc(Br)cc23)cc1,87.6% (inactive)
3,COc1ccc2nc(-c3ccc(-c4noc(-c5cc(OC)c(OC)c(OC)c5)n4)cc3)[nH]c2c1,95.2% (inactive)
4,CCCCCN1C=C/C(=C\C(=O)N(C)c2ccc(Oc3ccccc3)cc2)c2ccccc21,77.6% (inactive)
5,COc1cc2oc(-c3cccc(C(=O)Nc4ccccc4)c3)cc(=O)c2c(O)c1OC,71% (inactive)
6,c1ccc2c(-c3nccs3)c[nH]c2c1,81.5% (inactive)
7,O=C(O)c1ccc(NCc2cn(-c3ccc(C(F)(F)F)cc3)nc2-c2ccc(C(=O)O)cc2)cc1,108% (inactive)
8,NS(=O)(=O)c1ccc(CCN2C(=O)C=CC2=O)cc1,100% (inactive)
9,C/C(=N\Nc1cc(C)nc2ccc(Br)cc12)c1ccc([N+](=O)[O-])cc1,74.8% (inactive)
10,CCCCCCNC(=O)Oc1ccc(/C(=C(\C)c2ccccc2)c2ccc(OCCN3CCCCC3)cc2)cc1,47.9% (inactive)
11,CCCNC(=O)Oc1ccc(/C(=C(\C)c2ccccc2)c2ccc(OCCCN(C)C)cc2)cc1,71.7% (inactive)
12,O=C1c2ccccc2C(=O)c2c([N+](=O)[O-])ccc(Cl)c21,82.4% (inactive)
13,O=C1Nc2cc(Cl)ccc2/C1=C\c1c(-c2ccc(F)cc2)nc2ccccn12,12.8% (inactive)
14,CSc1nc2sc3cccc(Cl)c3n2c(=N)c1C#N,90.8% (inactive)
15,Cc1cccc(C)c1N=c1oc2ccc(Cl)cc2nc1-c1ccccc1O,88.6% (inactive)
16,C=C(C)[C@@H]1CC[C@]2(C(=O)N3CCN(C)CC3)CC[C@]3(C)[C@H](CC[C@@H]4[C@@]5(C)CC[C@H](OCCC#N)C(C)(C)[C@@H]5CC[C@]43C)[C@@H]12,72.2% (inactive)
17,Cc1cc2nc3c4ccc(Br)cc4n(CCN(C)C)c3nc2cc1C,12.8% (inactive)
18,O=C(/C=C/c1ccc(Cl)cc1)c1ccc(NC(=O)N2CCN(c3cc4c(cc3F)c(=O)c(C(=O)O)cn4C3CC3)CC2)cc1,97.7% (inactive)

row,Compound,growth
1,CN(C)CCC(=O)c1ccc([N+](=O)[O-])cc1,93.6% (inactive)
2,COc1ccc(-c2nc([C@@H](C)Sc3nc(N)cc(N)n3)c(C)s2)cc1OCCN1CCOCC1,79.8% (inactive)
3,CCN1CCN(CCNc2nccc(-c3c(-c4cccc(OC)c4)nc4occn34)n2)S1(=O)=O,96.9% (inactive)
4,NS(=O)(=O)c1ccc(CCN2C(=O)c3cc(Cl)c(Cl)cc3C2=O)cc1,99.2% (inactive)
5,COc1ccc(-c2cnc3c(-c4cccc5cnccc45)cnn3c2)cc1,50.6% (inactive)
6,N#C/C(=C\c1ccc(Cl)cc1)n1nnc2cc(F)c(F)cc21,30.9% (inactive)
7,C=C1C(=O)O[C@H]2[C@H]1CC/C(CNC(=O)/C=C/c1ccccc1)=C\CC[C@@]1(C)O[C@@H]21,9.48% (active)
8,COc1ccc(-c2nc(S(=O)(=O)c3ccccc3)c(S(=O)CC(=O)N3CCC(C)CC3)o2)cc1 (stereo not given),40.9% (inactive)
9,COC(=O)/C=C1\S/C(=N\NC(=O)c2cc3ccc2/C=C\c2ccc(cc2)/C=C\3)N(c2ccccc2)C1=O,-35.9% (active)
10,O=C(c1nc2ccccc2[nH]1)C1C(c2ccc(Br)cc2)C2CC3CCCC[C@H]3N2[C@@]12C(=O)Nc1cc(Cl)ccc12 (stereo not given in full),28.4% (inactive)
11,Oc1cccc(CCc2ccc(Oc3cc(CCc4cccc(O)c4)cc(O)c3O)cc2)c1,63.5% (inactive)
12,NC(=NCCCOc1ccc(F)cc1)Nc1ccc(I)cc1,59.1% (inactive)
13,CN(CCN(C)c1ccc(C(=N)N)cc1)c1ccc(C(=N)N)cc1,81.3% (inactive)
14,COc1cc(C(=O)Nc2cc3c(cc2Oc2cc(C)cc(C)c2)C(=O)N(C)[C@@H](CC(=O)N(C)O)C(=O)N3)c(Br)c(OC)c1OC,-14.5% (active)
15,CCNC(=O)Oc1ccc(/C(=C(\C)c2ccccc2)c2ccc(OCCN3CCCCC3)cc2)cc1,49.7% (inactive)
16,COc1cc(NC(C)CCCNC(=O)CCC(=O)NCCCNCCCCCCCCCCNCCCNC(=O)CCC(=O)NCCCC(C)Nc2cc(OC)cc3cccnc23)c2ncccc2c1 (stereo not given),78.2% [8 µM] (inactive)
17,O=C(N/N=C/c1ccc(Oc2ccccc2)cc1)c1cnn2c1NC(c1ccccc1)C2 (stereo not given),46.7% (inactive)

# Source: PubChem BioAssay (NCI)
